Test results as given in the supplement of paper PMC8253809.
Values joined by “and” are separate entries in the source; they are usually repeats but may differ in a detail not shown here. Equal entries are not always repeated.

Experiments:
Assay in all cases: growth inhibition (% activity, log2 RLU normalised to DMSO / staurosporine); higher = more growth inhibition
Details in all cases: 33 µM
DIPGX29 = tested on: DIPGX29 (H3.3 K27M diffuse intrinsic pontine glioma line)
How it was run: (§1)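 In triplicate, pHGG cell lines and H9-derived neural stem cells were treated for 7 days at 37 °C, 5% CO2 with approved drugs at a single final concentration of about 33 μM, added by pin tool. CellTiter-Glo luminescence, after log2 transformation, was normalised on each plate to % activity between solvent and positive control wells. Growth inhibition is reported as the median across replicates.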

DIPGX37 = tested on: DIPGX37 (H3.3 K27M diffuse intrinsic pontine glioma line)
How it was run: as §1

DIPGX7 = tested on: DIPGX7 (H3.3 K27M diffuse intrinsic pontine glioma line)
How it was run: as §1

DIPGX9 = tested on: DIPGX9 (diffuse intrinsic pontine glioma line)
How it was run: as §1

HGGX39 = tested on: HGGX39 (paediatric high-grade glioma line)
How it was run: as §1

HGGX6 = tested on: HGGX6 (H3.3 G34R paediatric high-grade glioma line)
How it was run: as §1

HNSC = tested on: HNSC
How it was run: as §1

SUDIPGIV = tested on: SUDIPGIV (diffuse intrinsic pontine glioma line)
How it was run: as §1

SUDIPGVI = tested on: SUDIPGVI (diffuse intrinsic pontine glioma line)
How it was run: as §1

SUDIPGXIII = tested on: SUDIPGXIII (diffuse intrinsic pontine glioma line)
How it was run: as §1

Row | Structure (SMILES) | growth inhibition (DIPGX29) | growth inhibition (DIPGX37) | growth inhibition (DIPGX7) | growth inhibition (DIPGX9) | growth inhibition (HGGX39) | growth inhibition (HGGX6) | growth inhibition (HNSC) [%] | growth inhibition (SUDIPGIV) | growth inhibition (SUDIPGVI) | growth inhibition (SUDIPGXIII)
1 | Nc1nccs1 | -0.162% | 1.62% | -0.134% | 1.18% | -0.0642% | -1.25% | 5.02 | 0.246% | 1.08% | 0.0518%
2 | O=C(Nc1cccc2c(=O)cc(-c3nnn[nH]3)oc12)c1ccc(OCCCCc2ccccc2)cc1 | 2.7% | 2.86% | 2.31% | 0.614% | 2.23% | -2.27% | 52.4 | 2.11% | 1.62% | 2.22%
3 | CCN(CC)CCOC(=O)C(c1ccccc1)c1ccccc1 | 3.33% | 2.41% | 3.35% | 1.46% | 2.96% | 2.47% | 6.35 | 0.181% | 3% | -1.28%
4 | Cc1onc(-c2ccccc2Cl)c1C(=O)N[C@@H]1C(=O)N2[C@@H]1SC(C)(C)[C@@H]2C(=O)O | -0.728% | -0.729% | -0.308% | -1.05% | -0.725% | 1.07% | -1.87 | -0.916% | -0.387% | -9.34%
5 | COC(=O)N[C@H](C(=O)N[C@@H](Cc1ccccc1)[C@@H](O)CN(Cc1ccc(-c2ccccn2)cc1)NC(=O)[C@@H](NC(=O)OC)C(C)(C)C)C(C)(C)C | -2.79% | -2.21% | 1.19% | -1.97% | -2.26% | -3.15% | -5.7 | -0.315% | -14.4% | 0.413%
6 | CCN(CC)CC#CCOC(=O)C(O)(c1ccccc1)C1CCCCC1 (configuration not stated) | 7.11% and -0.14% | -0.636% and -1.02% | 8.09% and 5.01% | 1.99% and -2.12% | 4.03% and -0.183% | 1.74% and -0.191% | – | 3.76% and -2.81% | -0.8% and -5.89% | 1.45% and 2.55%
7 | CN(C)CCCN1c2ccccc2CCc2ccc(Cl)cc21 | 0.798% | 0.768% | 0.947% | 2.88% | 7.81% | 0.658% | 8.46 | 7.66% | 3.07% | 3.28%
8 | Nc1cccc2c1C(=O)N(C1CCC(=O)NC1=O)C2=O (configuration not stated) | 0.275% | 2% | 0.718% | -0.934% | -1.86% | -0.402% | 0.283 | -0.313% | 0.743% | -1.19%
9 | Cc1ccccc1C(OCCN(C)C)c1ccccc1 (configuration not stated) | -0.515% | 0.826% | -0.00592% | 1.44% | 2.28% | 1.66% | -1.91 | 0.0322% | 0.905% | 1.58%
10 | O=C(O)c1cc(-c2ccccc2)nc2ccccc12 | 0.382% | 2.97% | 0.465% | 2.04% | 1.46% | 1.01% | -0.619 | -1.08% | 2.54% | 0.975%
11 | CS(=O)(=O)CCNCc1ccc(-c2ccc3ncnc(Nc4ccc(OCc5cccc(F)c5)c(Cl)c4)c3c2)o1 | 6.23% and 13.7% | 3.79% and 6.67% | 8.64% and 16.6% | 4.74% and 6.77% | 7.08% and 12.7% | 3.29% and 14.5% | – | 3.14% and -0.238% | -6.01% and 3.84% | 0.448% and 1.79%
12 | Nc1ccc(S(=O)(=O)Nc2ncccn2)cc1 | 0.254% | 1.69% | 0.776% | -0.452% | 0.395% | 0.228% | 1.26 | -0.517% | 1.02% | -2.51%
13 | O=C(c1ccc(OCCN2CCCCC2)cc1)c1c(-c2ccc(O)cc2)sc2cc(O)ccc12 | 8.18% | -0.349% | 22.3% | 1.84% | 6.41% | 7.69% | 1.59 | 0.509% | -4.3% | 2.77%
14 | CCN(CC)C(=O)C1(c2ccccc2)CC1CN (configuration not stated) | 0.721% | 0.301% | 0.852% | 0.846% | 0.86% | 2.42% | 1.54 | 1.15% | 2.57% | 0.599%
15 | COc1cc([C@@H]2c3cc4c(cc3[C@@H](O[C@@H]3O[C@@H]5CO[C@@H](c6cccs6)O[C@H]5[C@H](O)[C@H]3O)[C@H]3COC(=O)[C@H]23)OCO4)cc(OC)c1O | 22% | 1.57% | 29.9% | 47.9% | 14.2% | 23.6% | 59.9 | 48% | 10% | 20.7%
16 | CNC(=C[N+](=O)[O-])NCCSCc1csc(CN(C)C)n1 | -0.765% | -2.32% | -0.581% | 0.0593% | 0.382% | 0.506% | -0.992 | -0.124% | 0.207% | 0.421%
17 | CCCCOc1cc(C(=O)OCCN(CC)CC)ccc1N | 0.216% | -0.547% | 1.69% | 0.918% | 14.2% | 9.49% | -2.2 | 4.07% | -0.0266% | 2.42%
18 | O=C(O)CCCC[C@@H]1SC[C@@H]2NC(=O)N[C@@H]21 | 0.444% | 0.747% | 0.534% | 1.28% | 2.04% | 2.52% | -1.69 | 1.07% | 1.25% | 0.684%
19 | COCCCOc1cc(C[C@@H](C[C@H](N)[C@@H](O)C[C@H](C(=O)NCC(C)(C)C(N)=O)C(C)C)C(C)C)ccc1OC | 2.63% | -0.699% | 1.89% | 6.01% | 3.87% | 1.44% | 2.36 | -3.1% | 2.75% | 0.132%
20 | CNC[C@H](O)[C@@H](O)[C@H](O)[C@H](O)CO | 1.22% | 3.72% | 2.92% | 1.9% | 4.71% | 1.37% | 3.01 | 2.28% | 3.8% | -1.42%
21 | C[C@]12CC[C@H](O)CC1=CC[C@@H]1[C@@H]2CC[C@]2(C)C(c3cccnc3)=CC[C@@H]12 | -2.51% | -0.544% | 0.888% | 2.81% | 3.94% | -0.894% | -6.23 | 0.327% | -2.29% | -1.17%
22 | CCOC(=O)C1=C(COCCN)NC(C)=C(C(=O)OC)C1c1ccccc1Cl (configuration not stated) | 15% and 3.31% | 4.6% and -0.383% | 5.13% and -0.147% | 4.27% and -0.283% | 6.07% and -2.96% | 6.22% and 0.934% | – | 1.11% and -4.26% | 3.83% and -2% | 0.181% and 0.61%
23 | NC(=O)N1c2ccccc2CC(=O)c2ccccc21 | -3.02% | -1.81% | -2.16% | -3.17% | -2.13% | -4.21% | -3.92 | -3.93% | -1.28% | -0.579%
24 | CCn1cc(C(=O)O)c(=O)c2cc(F)c(N3CCNCC3)cc21 | -0.303% | 1.84% | 0.79% | 0.854% | 3.3% | 2.09% | 3.22 | -0.867% | 0.897% | 3.56%
25 | CN1CCOC(c2ccccc2)c2ccccc2C1 (configuration not stated) | -3.82% | -1.11% | -0.00387% | -2.6% | -1.87% | -4.34% | 19.3 | -1.45% | -8.5% | 2.52%
26 | Cc1ncc(C[n+]2csc(CCO)c2C)c(N)n1 | 0.631% | -0.256% | -1.44% | 0.746% | 1.92% | 1.62% | -1.01 | -0.371% | 0.498% | 0.53%
27 | CN1[C@@H]2CC[C@H]1CC(OC(=O)c1c[nH]c3ccccc13)C2 (some centres not stated) | 4.79% | 5.76% | 6.41% | 23.4% | 7.53% | 1.59% | 58.8 | 9.21% | 1.15% | 0.619%
28 | CC(C)C(=O)Nc1ccc([N+](=O)[O-])c(C(F)(F)F)c1 | 1.6% | 2.28% | 2.18% | 2.7% | 11.9% | 0.873% | 6.29 | 5.63% | 3.39% | 2.07%
